Each structure is given as a SMILES string.

Broadly, the residual activity is the signal under treatment as a percentage of the control signal.

The target in experiment [1] is Death-associated protein kinase 1 (Homo sapiens) (UniProt P53355). Particulars: at 10 µM.
Experiment [2] deals with T1, Discoidin domain-containing receptor 2 (Homo sapiens) (UniProt Q16832).
T1 sequence (whole entry): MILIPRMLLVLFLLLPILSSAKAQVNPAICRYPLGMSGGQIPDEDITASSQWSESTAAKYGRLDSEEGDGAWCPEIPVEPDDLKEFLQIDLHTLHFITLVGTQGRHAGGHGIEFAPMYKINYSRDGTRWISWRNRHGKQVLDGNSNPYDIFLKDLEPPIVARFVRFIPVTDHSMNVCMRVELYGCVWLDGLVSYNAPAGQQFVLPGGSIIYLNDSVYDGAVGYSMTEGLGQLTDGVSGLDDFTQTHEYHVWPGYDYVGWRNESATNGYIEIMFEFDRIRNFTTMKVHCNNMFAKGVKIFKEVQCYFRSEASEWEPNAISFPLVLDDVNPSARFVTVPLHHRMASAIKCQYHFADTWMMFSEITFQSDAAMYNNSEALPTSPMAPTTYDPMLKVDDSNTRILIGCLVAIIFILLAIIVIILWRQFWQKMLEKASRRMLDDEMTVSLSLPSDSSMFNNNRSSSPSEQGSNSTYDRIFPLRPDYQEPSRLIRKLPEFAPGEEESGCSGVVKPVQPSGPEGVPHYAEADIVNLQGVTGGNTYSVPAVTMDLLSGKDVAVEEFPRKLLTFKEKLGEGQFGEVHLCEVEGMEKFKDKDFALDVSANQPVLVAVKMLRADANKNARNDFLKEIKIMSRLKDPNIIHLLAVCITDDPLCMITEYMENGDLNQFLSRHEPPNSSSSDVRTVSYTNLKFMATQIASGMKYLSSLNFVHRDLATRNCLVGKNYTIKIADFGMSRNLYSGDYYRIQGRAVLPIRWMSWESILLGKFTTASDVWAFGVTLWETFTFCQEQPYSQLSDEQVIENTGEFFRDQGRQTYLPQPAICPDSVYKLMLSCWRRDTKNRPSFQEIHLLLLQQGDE
Particulars: at 1 µM.

The target in experiment [3] is T1, Discoidin domain-containing receptor 2 (Homo sapiens). Particulars: at 10 µM.
Experiment [4] has as its target T2, Myotonin-protein kinase (Homo sapiens) (UniProt Q09013).
T2 sequence (whole entry): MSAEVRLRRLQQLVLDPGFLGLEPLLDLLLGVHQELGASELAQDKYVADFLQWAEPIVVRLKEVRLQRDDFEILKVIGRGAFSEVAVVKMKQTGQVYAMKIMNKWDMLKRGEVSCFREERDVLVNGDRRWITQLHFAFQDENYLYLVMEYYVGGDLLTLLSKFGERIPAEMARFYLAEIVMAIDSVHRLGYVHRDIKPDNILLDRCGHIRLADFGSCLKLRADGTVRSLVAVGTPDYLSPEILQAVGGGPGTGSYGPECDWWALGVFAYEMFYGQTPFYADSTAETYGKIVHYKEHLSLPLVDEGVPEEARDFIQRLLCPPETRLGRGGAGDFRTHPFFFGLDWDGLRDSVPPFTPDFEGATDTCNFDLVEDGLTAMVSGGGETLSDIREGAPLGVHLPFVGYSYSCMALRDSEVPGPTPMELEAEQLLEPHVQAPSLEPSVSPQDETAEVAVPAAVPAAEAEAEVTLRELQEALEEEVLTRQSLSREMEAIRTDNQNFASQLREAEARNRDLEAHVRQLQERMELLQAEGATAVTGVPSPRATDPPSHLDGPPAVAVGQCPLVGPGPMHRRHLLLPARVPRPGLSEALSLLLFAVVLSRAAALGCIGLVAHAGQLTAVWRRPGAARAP
To be noted: at 1 µM.

For experiment [5], the target named is T3, Serine/threonine-protein kinase 17A (Homo sapiens) (UniProt Q9UEE5).
T3 sequence (whole entry): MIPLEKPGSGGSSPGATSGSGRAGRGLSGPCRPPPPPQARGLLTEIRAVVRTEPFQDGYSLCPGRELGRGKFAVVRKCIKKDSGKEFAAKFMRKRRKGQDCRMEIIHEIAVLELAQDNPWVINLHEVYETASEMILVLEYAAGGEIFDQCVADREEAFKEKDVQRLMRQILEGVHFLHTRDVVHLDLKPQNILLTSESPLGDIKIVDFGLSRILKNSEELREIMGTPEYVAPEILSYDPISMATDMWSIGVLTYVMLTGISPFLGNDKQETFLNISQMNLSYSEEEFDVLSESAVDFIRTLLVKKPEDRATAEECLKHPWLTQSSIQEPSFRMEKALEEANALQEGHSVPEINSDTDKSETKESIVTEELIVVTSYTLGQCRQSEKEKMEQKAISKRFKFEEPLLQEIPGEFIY
Particulars: at 1 µM.

Experiment [6] deals with T3, Serine/threonine-protein kinase 17A (Homo sapiens). To be noted: at 10 µM.
Experiment [7] deals with T4, Ephrin type-A receptor 1 (Homo sapiens) (UniProt P21709).
T4 sequence (whole entry): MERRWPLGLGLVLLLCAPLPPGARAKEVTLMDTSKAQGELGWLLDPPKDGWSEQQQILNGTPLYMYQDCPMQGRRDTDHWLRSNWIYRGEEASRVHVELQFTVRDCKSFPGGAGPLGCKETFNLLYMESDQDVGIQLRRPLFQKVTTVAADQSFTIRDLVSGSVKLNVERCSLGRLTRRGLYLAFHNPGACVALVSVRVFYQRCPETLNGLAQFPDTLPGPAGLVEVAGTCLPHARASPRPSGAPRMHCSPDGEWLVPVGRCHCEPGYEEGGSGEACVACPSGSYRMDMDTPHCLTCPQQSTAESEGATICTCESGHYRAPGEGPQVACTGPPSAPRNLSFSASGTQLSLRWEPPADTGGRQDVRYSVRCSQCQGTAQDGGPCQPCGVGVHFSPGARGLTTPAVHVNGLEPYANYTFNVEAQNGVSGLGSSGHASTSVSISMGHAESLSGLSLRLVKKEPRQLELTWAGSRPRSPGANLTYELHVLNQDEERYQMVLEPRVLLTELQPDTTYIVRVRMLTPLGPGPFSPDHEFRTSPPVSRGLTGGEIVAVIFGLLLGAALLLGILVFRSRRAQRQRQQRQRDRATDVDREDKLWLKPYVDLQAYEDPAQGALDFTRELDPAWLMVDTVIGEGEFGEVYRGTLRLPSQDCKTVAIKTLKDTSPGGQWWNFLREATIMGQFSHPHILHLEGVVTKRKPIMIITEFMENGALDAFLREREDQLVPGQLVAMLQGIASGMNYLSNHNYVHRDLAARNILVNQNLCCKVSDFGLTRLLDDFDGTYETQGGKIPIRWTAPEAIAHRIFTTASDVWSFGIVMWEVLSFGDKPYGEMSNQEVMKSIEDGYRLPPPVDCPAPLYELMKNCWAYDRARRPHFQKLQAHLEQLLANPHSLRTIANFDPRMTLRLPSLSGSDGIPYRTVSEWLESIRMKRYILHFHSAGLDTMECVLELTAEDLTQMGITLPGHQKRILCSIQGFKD
To be noted: at 1 µM.

The target of experiment [8] is T4, Ephrin type-A receptor 1 (Homo sapiens). Particulars: at 10 µM.
Experiment [9] deals with Death-associated protein kinase 2 (Homo sapiens) (UniProt Q9UIK4). Particulars: at 1 µM.
For experiment [10] the target is unchanged. Particulars: at 10 µM.
In experiment [11] the target is T5, Serine/threonine-protein kinase DCLK2 (Homo sapiens) (UniProt Q8N568).
T5 sequence (whole entry): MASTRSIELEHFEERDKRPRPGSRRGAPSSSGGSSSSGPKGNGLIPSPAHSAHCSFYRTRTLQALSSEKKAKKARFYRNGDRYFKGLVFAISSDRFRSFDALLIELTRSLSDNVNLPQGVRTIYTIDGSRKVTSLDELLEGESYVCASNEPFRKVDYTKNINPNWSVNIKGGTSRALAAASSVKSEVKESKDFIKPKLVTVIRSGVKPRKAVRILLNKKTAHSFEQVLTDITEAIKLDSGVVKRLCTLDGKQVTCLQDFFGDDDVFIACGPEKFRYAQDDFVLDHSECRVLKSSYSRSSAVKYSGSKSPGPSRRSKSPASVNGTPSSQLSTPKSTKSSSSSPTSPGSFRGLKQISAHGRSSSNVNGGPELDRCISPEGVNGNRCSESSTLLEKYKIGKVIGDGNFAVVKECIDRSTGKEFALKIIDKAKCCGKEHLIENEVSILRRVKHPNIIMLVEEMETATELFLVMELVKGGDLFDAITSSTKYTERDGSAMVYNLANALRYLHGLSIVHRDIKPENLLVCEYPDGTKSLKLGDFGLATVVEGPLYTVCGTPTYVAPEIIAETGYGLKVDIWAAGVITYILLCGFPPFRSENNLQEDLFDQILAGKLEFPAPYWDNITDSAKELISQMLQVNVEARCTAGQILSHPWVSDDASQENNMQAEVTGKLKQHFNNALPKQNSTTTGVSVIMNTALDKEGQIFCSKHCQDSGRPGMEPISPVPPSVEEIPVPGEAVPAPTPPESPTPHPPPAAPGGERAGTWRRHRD
Particulars: at 1 µM.

In experiment [12] the target is T5, Serine/threonine-protein kinase DCLK2 (Homo sapiens). Particulars: at 10 µM.
For experiment [13], the target named is T6, Dual specificity tyrosine-phosphorylation-regulated kinase 2 (Homo sapiens) (UniProt Q92630).
T6 sequence (whole entry): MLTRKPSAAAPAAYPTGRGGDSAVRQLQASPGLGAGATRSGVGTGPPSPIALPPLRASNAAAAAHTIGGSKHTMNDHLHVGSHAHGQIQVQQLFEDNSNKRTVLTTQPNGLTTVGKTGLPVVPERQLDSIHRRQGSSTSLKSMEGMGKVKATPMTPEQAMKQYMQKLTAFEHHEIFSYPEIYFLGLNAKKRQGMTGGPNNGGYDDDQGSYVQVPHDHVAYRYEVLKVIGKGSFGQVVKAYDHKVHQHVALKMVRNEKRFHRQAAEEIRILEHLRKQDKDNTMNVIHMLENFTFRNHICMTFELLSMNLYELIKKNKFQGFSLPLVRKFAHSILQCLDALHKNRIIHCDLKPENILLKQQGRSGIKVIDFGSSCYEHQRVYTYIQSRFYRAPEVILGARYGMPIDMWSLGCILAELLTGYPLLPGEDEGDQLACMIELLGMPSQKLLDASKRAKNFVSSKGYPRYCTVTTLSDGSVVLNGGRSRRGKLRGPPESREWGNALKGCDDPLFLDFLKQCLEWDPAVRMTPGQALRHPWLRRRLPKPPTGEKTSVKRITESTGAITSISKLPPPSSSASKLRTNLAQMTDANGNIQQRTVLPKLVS
Particulars: at 1 µM.

Experiment [14] addresses T6, Dual specificity tyrosine-phosphorylation-regulated kinase 2 (Homo sapiens). Particulars: at 10 µM.
Experiment [15] addresses Ephrin type-A receptor 2 (Homo sapiens) (UniProt P29317). To be noted: at 10 µM.

Death-associated protein kinase 2 (Homo sapiens), sequence (Q9UIK4 whole entry, looked up): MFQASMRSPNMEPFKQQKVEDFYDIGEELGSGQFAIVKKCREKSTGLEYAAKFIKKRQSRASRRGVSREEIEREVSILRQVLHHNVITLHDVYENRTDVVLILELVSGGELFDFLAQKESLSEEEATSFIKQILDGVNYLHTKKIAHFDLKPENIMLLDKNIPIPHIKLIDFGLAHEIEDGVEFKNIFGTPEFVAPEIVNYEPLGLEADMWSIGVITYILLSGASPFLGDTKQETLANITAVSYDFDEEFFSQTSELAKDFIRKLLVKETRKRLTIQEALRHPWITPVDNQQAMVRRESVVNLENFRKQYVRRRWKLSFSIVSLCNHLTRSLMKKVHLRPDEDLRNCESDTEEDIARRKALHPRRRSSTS
Ephrin type-A receptor 2 (Homo sapiens), sequence (P29317 whole entry): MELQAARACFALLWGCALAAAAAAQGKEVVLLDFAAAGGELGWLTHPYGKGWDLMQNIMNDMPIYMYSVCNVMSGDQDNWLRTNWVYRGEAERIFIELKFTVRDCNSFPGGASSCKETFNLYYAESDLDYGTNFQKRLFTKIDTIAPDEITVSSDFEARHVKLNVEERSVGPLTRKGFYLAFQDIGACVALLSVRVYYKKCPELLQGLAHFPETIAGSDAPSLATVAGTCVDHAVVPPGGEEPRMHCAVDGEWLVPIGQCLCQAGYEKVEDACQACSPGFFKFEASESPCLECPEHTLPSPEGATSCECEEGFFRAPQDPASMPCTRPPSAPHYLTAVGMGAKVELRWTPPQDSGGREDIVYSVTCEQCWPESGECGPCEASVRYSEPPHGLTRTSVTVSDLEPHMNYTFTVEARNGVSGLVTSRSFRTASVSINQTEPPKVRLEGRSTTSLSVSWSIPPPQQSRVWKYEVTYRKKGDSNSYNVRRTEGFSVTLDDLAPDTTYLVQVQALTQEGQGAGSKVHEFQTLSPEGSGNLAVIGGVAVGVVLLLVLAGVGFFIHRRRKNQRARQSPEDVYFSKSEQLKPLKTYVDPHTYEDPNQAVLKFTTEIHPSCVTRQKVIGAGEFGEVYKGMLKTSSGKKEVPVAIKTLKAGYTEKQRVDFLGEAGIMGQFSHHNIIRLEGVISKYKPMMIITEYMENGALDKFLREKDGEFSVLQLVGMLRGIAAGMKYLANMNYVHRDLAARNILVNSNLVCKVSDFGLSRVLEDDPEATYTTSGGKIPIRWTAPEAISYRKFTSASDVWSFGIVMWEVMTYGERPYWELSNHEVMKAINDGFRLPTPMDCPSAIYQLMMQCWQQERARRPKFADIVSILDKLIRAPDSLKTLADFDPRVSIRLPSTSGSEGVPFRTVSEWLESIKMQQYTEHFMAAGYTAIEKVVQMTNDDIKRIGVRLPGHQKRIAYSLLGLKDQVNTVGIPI
Death-associated protein kinase 1 (Homo sapiens), sequence (P53355 whole entry, looked up, the tested form may be a part): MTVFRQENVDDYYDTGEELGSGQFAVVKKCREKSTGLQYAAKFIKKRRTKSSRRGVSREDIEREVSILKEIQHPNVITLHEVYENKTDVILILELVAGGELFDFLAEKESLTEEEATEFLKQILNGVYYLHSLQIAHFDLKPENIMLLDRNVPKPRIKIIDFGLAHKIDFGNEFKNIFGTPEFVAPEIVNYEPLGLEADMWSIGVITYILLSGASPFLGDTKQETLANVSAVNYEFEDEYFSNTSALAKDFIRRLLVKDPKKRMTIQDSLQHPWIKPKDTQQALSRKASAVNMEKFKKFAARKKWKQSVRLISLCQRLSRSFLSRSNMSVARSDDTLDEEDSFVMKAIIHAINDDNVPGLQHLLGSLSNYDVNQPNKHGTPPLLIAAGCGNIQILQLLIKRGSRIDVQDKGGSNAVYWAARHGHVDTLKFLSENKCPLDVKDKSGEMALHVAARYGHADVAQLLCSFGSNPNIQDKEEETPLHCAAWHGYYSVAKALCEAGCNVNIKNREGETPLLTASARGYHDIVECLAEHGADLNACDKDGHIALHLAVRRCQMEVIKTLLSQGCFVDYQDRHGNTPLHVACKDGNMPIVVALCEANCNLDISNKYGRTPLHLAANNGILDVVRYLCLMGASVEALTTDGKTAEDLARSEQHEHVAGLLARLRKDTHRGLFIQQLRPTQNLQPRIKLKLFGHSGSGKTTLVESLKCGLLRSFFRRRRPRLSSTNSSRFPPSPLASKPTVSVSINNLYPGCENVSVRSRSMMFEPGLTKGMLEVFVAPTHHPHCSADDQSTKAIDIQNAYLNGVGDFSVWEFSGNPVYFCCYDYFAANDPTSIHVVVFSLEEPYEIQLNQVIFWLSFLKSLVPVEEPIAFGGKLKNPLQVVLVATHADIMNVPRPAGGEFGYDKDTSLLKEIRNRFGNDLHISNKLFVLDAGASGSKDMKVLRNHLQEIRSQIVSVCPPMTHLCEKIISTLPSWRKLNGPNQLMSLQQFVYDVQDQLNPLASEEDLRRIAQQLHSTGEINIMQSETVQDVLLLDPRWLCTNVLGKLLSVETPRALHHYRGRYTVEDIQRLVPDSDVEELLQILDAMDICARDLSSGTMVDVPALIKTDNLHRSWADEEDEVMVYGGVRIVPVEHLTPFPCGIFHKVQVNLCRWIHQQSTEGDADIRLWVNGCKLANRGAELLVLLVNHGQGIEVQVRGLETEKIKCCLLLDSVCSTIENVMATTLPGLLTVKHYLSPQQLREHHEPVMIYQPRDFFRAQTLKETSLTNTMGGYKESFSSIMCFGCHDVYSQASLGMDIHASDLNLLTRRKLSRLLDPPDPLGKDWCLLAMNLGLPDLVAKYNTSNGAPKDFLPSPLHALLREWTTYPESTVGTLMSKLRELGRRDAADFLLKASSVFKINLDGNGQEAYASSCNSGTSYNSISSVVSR

For the compound `COc1ccc(Cl)cc1NC(=O)Nc1cc(C)nc2ccccc12`, the residual activity in [1] was found to be 66%; in [2], 83%; in experiment [3], 39%; in experiment [4], 94%; in experiment [5], 97%; in [6], 58%. For the same compound, the residual activity in [7] and in experiment [8] was 89% throughout.

On to `Nc1ncnc2[nH]nc(Nc3ccc(F)cc3)c12`, for which the residual activity in [9] is 99%; in [10], 100%; in experiment [11], 107%; in experiment [12], 96%; in experiment [2] it was 95%; in experiment [3] it was 92%. In addition, the residual activity in experiment [5] worked out at 45%; in experiment [6], 16%; in experiment [13], 79%; in [14], 30%; in experiment [7], 43%; in [15] it was 50%.

For the origin of these results see ChEMBL document CHEMBL2218924, “A broad activity screen in support of a chemogenomic map for kinase signalling research and drug discovery” (Biochem J, 2013).
